An excerpt weighted towards active compounds, which were near 19% of everything screened.
TDP1 cell CPT: DT40-hTDP1 cell growth loss with CPT; 12% of 420,000 active; Potency, µM (highest dose often 46.2 µM), most hits filed as inhibitors; AID 686979; chicken DT40 Tdp1-/-;hTDP1 cells + 20 nM CPT, ATP luminescence, 48 h; also: nearly all actives have a fitted effect of over 55% in size
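Chicken DT40 Tdp1-/- cells complemented with human TDP1, 400 cells/well, exposed to compounds plus 20 nM camptothecin for at least 48 h at 37 C; viability read as ATP content by CellTiter-Glo luminescence.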
DT40 TDP1 no CPT: qHTS for Inhibitors of human tyrosyl-DNA phosphodiesterase 1 (TDP1): qHTS in cells in absence of CPT; DT40 Tdp1-/- hTDP1 cells, no CPT, ATP luminescence, 48 h; Potency, µM (titrated, usually from 46.2 µM), hits mostly inhibitors; 15% of 420,000 active; also: nearly all actives have a fitted effect of over 55% in size
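Luminescent ATP content (CellTiter-Glo) served as the growth readout. Knockout chicken DT40 cells expressing human TDP1 were exposed to compounds without camptothecin for a minimum 48 hr at 37 °C.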
MCF10A rereplic: induces DNA re-replication in MCF 10a normal breast cells. MCF 10A DNA re-replication, Hoechst nuclear intensity, 48 h. Potency, µM (highest dose often 46.1 µM), most hits filed as activators. 2.9% of 350,000 active; also: nearly all actives have a fitted effect of over 50% in size
Chronic BCR inh: chronic active BCR signaling inhibition; ABC-DLBCL IkBa-CBG/CBR reporter, luminescence ratio, 4 h; Potency, µM (series often up to 46.1 µM), hits mostly inhibitors; 0.05% of 340,000 active; AID 493014; active = well fitted inhibition curve with a large enough effect in the signal ratio, with a control signal flat, not every such curve was filed as active; inconclusive = small, poorly fitted or top-dose-only effect, or effect the other way, or a change in a side signal; the % refers to the signal ratio
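Compounds up to 46 uM were incubated four hours with TMD8 cells whose green CBG68 luciferase is fused to IkappaBalpha; red CBR luminescence normalised the signal, and concentration-effect curves were fitted to fusion, red and ratio data.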
SW480 rereplic: DNA re-replication induction in SW480 cells | SW480 DNA re-replication, Hoechst DNA content imaging, 48 h | Potency, µM (top dose mostly 46.1 µM), actives largely listed as activators | 1.8% of 340,000 active | AID 624297; also: nearly all actives have a fitted effect of over 55% in size
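Image-based read-out: total Hoechst fluorescence of nuclei (405 nm excitation, 500-530 nm emission), with hits raising the fraction of high-intensity nuclei. SW480 colon cells incubated 48 hr with compounds at 37 C.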
IL-1B inflam inh: inhibitors of inflammasome signaling (IL-1 beta secretion); THP-1 LPS/ATP IL-1B secretion, AlphaLISA, 16 h; active compounds read low; activity change, % at 57.5 µM; 4.7% of 360,000 active; in the data active = activity change below about -50%; inconclusive = mostly about -30% to -49%
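Secreted IL-1B measured by AlphaLISA bead assay after 16 h compound exposure of THP-1 cells; compounds (final up to 57.5 uM) added 1 h before LPS (250 ng/mL) and ATP (1.25 mM) stimulation; lower signal means less secretion.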
Of the large screens only hits and unclear results are named; the others gave an inactive call. Unless noted, calls follow the shape of the dose curve; as a rule, active = well fitted curve in the direction sought with a large enough effect; inconclusive = small, poorly fitted or top-dose-only effect, or another doubt; inactive = no such curve, though single readings can be large; an effect the other way counts as inactive or inconclusive.

O=C(CCCN1C(=O)S/C(=C/C=C/c2ccccc2)C1=O)Nc1ccc(C(=O)O)cc1	none
CC1=CSC2=NC(=O)/C(=C\c3cccn3-c3ccccc3)C(=N)N12	TDP1 cell CPT inconclusive, DT40 TDP1 no CPT inconclusive, Chronic BCR inh inconclusive
Cc1ccc(C)c(NC(=O)c2cnn(-c3cccc(F)c3)c2C2CCN(C(=O)OC(C)(C)C)CC2)c1	TDP1 cell CPT inconclusive, DT40 TDP1 no CPT 23µM (no result: MCF10A rereplic, Chronic BCR inh, SW480 rereplic, IL-1B inflam inh)
C1CCC(c2nn3c(-c4n[nH]c5c4CCC5)nnc3s2)CC1	TDP1 cell CPT inconclusive, DT40 TDP1 no CPT inconclusive, Chronic BCR inh inconclusive, IL-1B inflam inh inconclusive
COc1ccc(C2C(C(C)=O)=C(O)C(=O)N2c2nccs2)cc1OC (centres undefined)	Chronic BCR inh inconclusive
CC1(C)C(N(O)C(=O)Nc2ccc(Cl)cc2)N(c2ccc(Cl)cc2)C(=O)N1CC(=O)NN (centres undefined)	MCF10A rereplic inconclusive, Chronic BCR inh inconclusive, IL-1B inflam inh -53.2
COc1ccccc1C1CC(c2ccco2)=NN1S(C)(=O)=O (centres undefined)	TDP1 cell CPT 21µM, DT40 TDP1 no CPT inconclusive, Chronic BCR inh inconclusive
CCc1cccc(C)c1NS(=O)(=O)c1ccc(-n2cccn2)cc1	TDP1 cell CPT 16µM, DT40 TDP1 no CPT 26µM (no result: MCF10A rereplic, Chronic BCR inh, SW480 rereplic, IL-1B inflam inh)
CC1CCN(S(=O)(=O)c2ccc3nc(N4CCN(c5ccc(F)cc5)CC4)ccc3c2)CC1	none (no result: MCF10A rereplic, Chronic BCR inh, SW480 rereplic, IL-1B inflam inh)
CC(Oc1ccc(Cl)cc1Cl)C(=O)Nc1ccncc1 (centres undefined)	TDP1 cell CPT 21µM, DT40 TDP1 no CPT 9.2µM, MCF10A rereplic inconclusive
C/C(=N\Nc1ncc(Cl)cc1Cl)c1ccc(C#N)cc1	Chronic BCR inh inconclusive
Cc1nc2c(Cl)cccc2c2c1CC(CBr)O2 (centres undefined)	TDP1 cell CPT 14.6µM, DT40 TDP1 no CPT inconclusive
COc1ccccc1/C=N/Nc1cc(N(C)C)nc(N(C)C)n1	DT40 TDP1 no CPT inconclusive, MCF10A rereplic inconclusive, SW480 rereplic inconclusive, IL-1B inflam inh -153
CCCS(=O)(=O)NCc1c(C)ncc2c1CCN(C(=O)/C=C/c1cccc(Cl)c1)C2	none (no result: MCF10A rereplic, Chronic BCR inh, SW480 rereplic, IL-1B inflam inh)
Cc1cc(C)cc(NC(=O)N2CCC(N3CCCCC3)CC2)c1	none (no result: MCF10A rereplic, Chronic BCR inh, SW480 rereplic, IL-1B inflam inh)
COc1ccc(-c2ccc(C(=O)Nc3ccc(C(C)C)cc3)c3occc23)c(C)c1	TDP1 cell CPT inconclusive, DT40 TDP1 no CPT 16µM (no result: MCF10A rereplic, Chronic BCR inh, SW480 rereplic)
COc1cccc(OCCSc2nc(N)cc(N)n2)c1	TDP1 cell CPT inconclusive, DT40 TDP1 no CPT 20.6µM
COc1ccc(Nc2cc(C)c3cc(NC(=O)Cc4c(F)cccc4Cl)ccc3n2)cc1	TDP1 cell CPT 16µM, DT40 TDP1 no CPT 13µM (no result: MCF10A rereplic, Chronic BCR inh, SW480 rereplic, IL-1B inflam inh)
CSc1ccc(CCNC(=O)c2sc3ncccc3c2-n2cccc2)cc1	TDP1 cell CPT 16µM, DT40 TDP1 no CPT 26µM (no result: MCF10A rereplic, Chronic BCR inh, SW480 rereplic, IL-1B inflam inh)
O=C(Nc1nc2n(n1)C(c1ccccc1)C=C(c1ccccc1)N2)c1ccco1 (centres undefined)	none
CC(C)N1CC2(CC(c3ccccc3C(F)(F)F)=NO2)CN1C(=O)c1ccc(C(C)(C)C)cc1 (centres undefined)	TDP1 cell CPT 16.4µM, DT40 TDP1 no CPT 20.6µM (no result: MCF10A rereplic, Chronic BCR inh, SW480 rereplic)
CC(Cc1c[nH]c2ccccc12)C(=O)NCc1ccco1 (centres undefined)	none
Cc1ccc2cc(CCNC(=O)C3CCCCC3)c(=O)[nH]c2c1C	TDP1 cell CPT inconclusive
CC(C)C[C@H](NC(=O)c1nc[nH]c1C(=O)NC(c1ccccc1)c1ccccc1)C(=O)OC(C)(C)C	TDP1 cell CPT 4.1µM, DT40 TDP1 no CPT 18µM, MCF10A rereplic inconclusive, SW480 rereplic inconclusive, IL-1B inflam inh -69

Assay outcomes (PubChem BioAssay)
